A selection: hits, their analogues and other compounds. The true share with any hit is near 9.3%.
NPC1 prom act: activates the NPC1 promoter. Huh7 NPC1 promoter luciferase reporter, 24 h. Potency, µM (top dose mostly 9.22 µM), actives largely listed as activators. actives 2.4% (n = 320,000). AID 485313; note: nearly all actives have a fitted effect of over 60% in size
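Luciferase expression driven by the NPC1 promoter was measured in stably transfected Huh7 cells after a 24 h compound incubation, using a luciferase reagent and a luminescence read.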
FLuc counter: counter-screen for miR-21 project: firefly luciferase inhibitors or activators; actives 6.9% (n = 360,000); purified FLuc, Km substrates, luminescence inhibition; AID 588342; Potency, µM (series often up to 57.5 µM), actives largely listed as inhibitors; note: nearly all actives have a fitted effect of over 55% in size
Target sequence (P08659 whole entry, looked up): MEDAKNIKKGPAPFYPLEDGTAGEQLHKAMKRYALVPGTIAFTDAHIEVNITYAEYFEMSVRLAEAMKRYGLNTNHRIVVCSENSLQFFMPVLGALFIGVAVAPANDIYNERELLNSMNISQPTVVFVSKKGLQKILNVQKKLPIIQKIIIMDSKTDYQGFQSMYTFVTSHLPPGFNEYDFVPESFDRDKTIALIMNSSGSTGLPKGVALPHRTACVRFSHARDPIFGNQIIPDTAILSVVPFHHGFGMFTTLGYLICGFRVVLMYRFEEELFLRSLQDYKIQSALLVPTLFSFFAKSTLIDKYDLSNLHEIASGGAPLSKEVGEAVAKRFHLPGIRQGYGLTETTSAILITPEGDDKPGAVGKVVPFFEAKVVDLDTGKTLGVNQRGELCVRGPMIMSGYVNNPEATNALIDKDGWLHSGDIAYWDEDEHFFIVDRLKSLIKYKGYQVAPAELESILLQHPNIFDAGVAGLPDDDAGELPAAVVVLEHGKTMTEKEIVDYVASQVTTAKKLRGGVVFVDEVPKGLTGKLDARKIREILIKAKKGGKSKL
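Biochemical qHTS of compounds, final roughly 60 µM downward over six points, against 10 nM purified firefly luciferase using Km concentrations of substrates (10 uM D-luciferin, 10 uM ATP) in Tris acetate pH 7.5 buffer; luminescence output.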
ELG1 DNA repair: ELG1-dependent DNA repair inhibition. HEK293T ELG1-luciferase reporter, luminescence, 16 h; DNA damage induced by 5-fluorouridine. Potency, µM (highest dose often 46.1 µM), actives largely listed as inhibitors. actives 2.3% (n = 330,000); note: nearly all actives have a fitted effect of over 55% in size
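5-Fluorouridine DNA damage + compound/DMSO, 2,000 cells/well, 16 h, 37 °C/5% CO2. ONE-Glo, 30 min RT, luminescence. Readout = decrease in reporter signal.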
Rab9 promoter act: Rab9 promoter activation. Potency, µM (highest dose often 9.22 µM), actives largely listed as activators. Huh7 Rab9 promoter-luciferase reporter, luminescence, 24 h. actives 2.8% (n = 320,000). AID 485297; note: nearly all actives have a fitted effect of over 60% in size
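Luciferase signal after 10 min detection reagent at ambient indicates Rab9 promoter upregulation; stably transfected Huh7 cells were treated 24 h with compound in DMSO at 37 °C, 5% CO2.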
ELG1 genotox: induces genotoxicity in HEK293T cells with luciferase-tagged ELG1 | actives 1.3% (n = 330,000) | HEK293T ELG1-luciferase reporter, luminescence, 16 h | Potency, µM (top dose mostly 46 µM), actives largely listed as activators; note: nearly all actives have a fitted effect of over 60% in size
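ELG1-luciferase HEK293T cells, 2,000/well; compound pinned in; 16 hr, 37 °C, 5% CO2; ONE-Glo, 30 min RT; luminescence on CCD imager.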
SMN2 splice up: increases expression of the SMN2 splice variant; HEK293 SMN2-luciferase splicing reporter, luminescence, 30-36 h; Potency, µM (top dose mostly 46.1 µM), most hits filed as activators; actives 2.8% (n = 210,000); note: nearly all actives have a fitted effect of over 55% in size
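HEK293 cells carry an SMN2 minigene-luciferase reporter in which exon 7 inclusion puts luciferase in frame. Cells were seeded at 2000 cells/well, attached for 10-12 hours, then exposed to compounds for 30-36 hours at 37C before ONE-Glo luminescence.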
A number is an active result; i = inactive; ? = inconclusive; nt = not tested or not shown; [ ] = dose if it differs, or a comment. Calls come from the whole dose curve; as a rule, active = well fitted curve in the direction sought with a large enough effect; inconclusive = small, poorly fitted or top-dose-only effect, or another doubt; inactive = no such curve, though single readings can be large; an effect the other way counts as inactive or inconclusive.

SMILES	NPC1 prom act	FLuc counter	ELG1 DNA repair	Rab9 promoter act	ELG1 genotox	SMN2 splice up
CCCS(=O)(=O)NCc1cn2cccc(C)c2n1	i	i	i	i	i	i
CCN(CC)CCCNc1ccc(-c2nnc(-c3ccc(OCC(C)C)cc3)o2)cn1	i	i	i	i	i	nt
CC(=O)c1cccc(NC(=O)NC2CCCc3ccccc32)c1 (configuration not stated)	i	i	i	i	i	nt
CC1CCN(CC[S-])CC1.O.O.[Cl][Pt]	nt	nt	nt	nt	nt	i[9.22 µM]
CCOC(=O)C1=CNS(=O)(=O)NC1c1ccc(C#N)cc1 (configuration not stated)	nt	nt	?	nt	i	nt
O=S(=O)(Nc1nc2ccccc2nc1NCc1ccco1)c1ccc(F)cc1	i	i	14.6µM	i	i	nt
Cc1nc2ccc(Cl)cc2nc(C)/c1=N\O	i	?	?	i	18µM	i
COc1ccc2nc(NC(=O)c3cccc(S(=O)(=O)N4CCOCC4)c3)sc2c1	i	11µM	?	i	i	i
CCCCCC1=C2CNC(Cc3ccccc3)(C(=O)OC)C=C2C(C)C1=O (configuration not stated)	nt	nt	nt	nt	nt	i
Cc1ccc(-c2nc(C3CCN(S(=O)(=O)c4ccc(C(C)(C)C)cc4)CC3)no2)cc1	i	i	i	i	i	i
Cc1ccnc(NS(=O)(=O)c2cccc([N+](=O)[O-])c2)c1	i	i	i	i	i	nt
Cc1ccnc(NC(=O)CCCc2ccccc2)c1	?	23.9µM	?	?	i	?
Cc1cccc(NC(=O)N(Cc2cc3cc(C)ccc3[nH]c2=O)CC2COCCO2)c1 (configuration not stated)	i	i	12µM	i	i	i
CC(C)(C)OC(=O)N[C@@H](Cc1ccccc1)C(=O)N[C@@H](CO)[C@H](O)[C@@H]1C[C@@H]1C(=O)NC1CC1	i	i	i	i	i	nt
Cc1cccc(NC(=O)c2cccc(NC(=O)c3ccccc3)c2)n1	i	21.3µM	i	i	i	nt
CCc1ccc(NC(=O)CCCc2nnc3n(C(C)CC)c(=O)c4sccc4n23)cc1 (configuration not stated)	nt	i	nt	nt	nt	nt
COc1ccc(OC)c(CNC(=O)c2coc(=O)c3ccccc23)c1	i	i	i	i	i	i
O=C(COC(=O)c1ccc(F)cc1Cl)NC(=O)NC1CCCC1	i	i	i	i	i	nt
COc1ccc(C)c2sc(NC(=O)C3=COCCO3)nc12	i	5.4µM	?	i	16µM	?
Cc1cc(C)c(C(=O)/C=C/c2ccc(C(C)C)cc2)c(=O)[nH]1	i	?	21µM	i	i	i
O=C(NC1CCCCCCC1)C1CCN(c2nc3ccccc3o2)CC1	i	i	16µM	i	?	i
Cc1ccccc1CNC(=O)Cn1cnc(S(=O)(=O)N2CCCC2)c1	i	i	i	i	i	nt
COc1ccc(-c2csc(Nc3cccnc3)n2)cc1	nt	6µM	nt	nt	nt	i
COc1ccc(C2c3cccn3CCN2S(=O)(=O)c2ccccc2[N+](=O)[O-])cc1OC (configuration not stated)	nt	i	nt	nt	nt	nt
Cc1c(C(=O)NCCS(=O)(=O)N2CCN(c3ccccc3F)CC2)cccc1[N+](=O)[O-]	i	i	15µM	i	i	nt
SMILES	NPC1 prom act	FLuc counter	ELG1 DNA repair	Rab9 promoter act	ELG1 genotox	SMN2 splice up
Cc1ccc(Nc2cc(C(=O)NCCCN3CCOCC3)c3ccccc3n2)cc1C	i	12µM	?	i	i	nt
CN1C(=O)[C@H]2[C@@H](C3CC3)N3C(=O)CN(CC4CC4)C(=O)[C@@]3(C)[C@H]2C1=O	i	i	i	i	i	nt
O=C(Nc1ccc2c(c1)nc1n2CCOC1)c1ccccc1	2.24µM	15.1µM	?	3.16µM	?	i
Cc1c(C(=O)NCc2cccnc2)oc2ccc(S(=O)(=O)N3CC(C)CC(C)C3)cc12 (configuration not stated)	i	i	i	i	i	i
Cc1ccc(C(C)C)c(OCC(=O)N/N=C2\CC(=O)CC(C)(C)C2)c1	i	i	i	i	i	nt
CC1=C(CCN2CCN(C(C)C)C(CCO)C2)C(C)(C)CCC1 (configuration not stated)	i	i	i	i	i	nt
O=C(O)c1ccc(N/N=C/c2ccc(F)c(F)c2)cc1	0.32µM	1.7µM	?	0.32µM	5.2µM	1.4µM
CC1Cc2ccccc2N1C(=O)CSc1nnc(Cc2ccccc2)n1CCc1ccccc1 (configuration not stated)	i	i	18.4µM	i	i	i
Cc1ccc(-c2nc(C=Nc3ccccc3)c(O)o2)cc1	i	9.5µM	?	?	?	nt
O=C(/C=C/c1ccccc1)c1ccc2c3c(cccc13)CC2	i	12µM	?	i	?	nt
Cc1ccc(NC(=O)Nc2ccc(F)cc2)cc1Cl	?	2.7µM	?	?	i	?
Cc1cc2oc(=O)cc(CN(C)Cc3cccc(F)c3)c2cc1Cl	i	i	i	i[1.84 µM]	i	nt
CCOC(=O)/C(C#N)=C/c1cn(CCOc2ccc(OC)cc2)c2ccccc12	i	i	11.6µM	i	i	i
Cc1nc(C)c(-c2ccc(SCC(=O)Nc3cccc(F)c3)nn2)s1	i	?	?	i	i	nt
CN1CCN(C(=O)c2ccc3c(c2)N(Cc2c(F)cccc2Cl)C(=O)c2ccccc2S3)CC1	nt	i	nt	nt	nt	i
Cc1ccc(NC(=O)c2cccc(N3C(=O)C4C5C=CC(C5)C4C3=O)c2)cc1C (configuration not stated)	i	?	?	i	i	nt
C/C(=N\NC(=O)C(N)=O)c1ccc(NC(=O)c2cccs2)cc1	i	?	?	?	?	?
CCn1nnc(NC(=O)c2sc3ccccc3c2Cl)n1	2.2µM	9.5µM	?	?	21µM	11µM
CCOc1ccccc1N1CC(c2nc3ccccc3n2CCOc2ccc(OC)cc2)CC1=O (configuration not stated)	nt	i	nt	nt	nt	i
CC(=O)Nc1cccc(C(=O)Nc2ccccc2C(=O)O)c1	i	23.9µM	i	i	i	i
COc1ccc(/C=C/C(=O)c2cc(Cl)ccc2O)c(OC)c1	?	10.7µM	?	i	i	nt
CC1CCCCN1C(=O)c1cc(-c2ccc(Cl)c(Cl)c2)on1 (configuration not stated)	3.98µM	12µM	?	2.51µM	?	?
Cc1ccc(CNc2ccc(N3CCN(C)CC3=O)cc2)cc1	nt	nt	?	nt	i	nt
COc1ccc2c(CNC3CCCCCC3)c(C(=O)O)n(Cc3ccccc3F)c2c1	nt	i	nt	nt	nt	nt
COC(=O)c1sccc1NC(=O)/C=C/c1c(Cl)cccc1Cl	i	12µM	?	?	?	14µM
CC(C)=CCN1CCN(Cc2ccc(C#CC(C)(C)O)s2)CC1CCO (configuration not stated)	i	i	i	i	i	nt
Fc1ccccc1-c1csc(-c2cccnc2)n1	?	15µM	?	?	?	nt
COc1ccc(S(=O)(=O)N(C)C[C@@H]2Oc3c(NS(=O)(=O)c4cn(C)cn4)cccc3C(=O)N([C@@H](C)CO)C[C@@H]2C)cc1	nt	nt	?	nt	i	nt
CCOc1ccc(S(=O)(=O)NCCC(=O)Nc2nnc(C)s2)cc1	i	i	i	i	i	nt
